# From the supplement of paper PMC8285479
# Structures can show the parent of a compound that is named as a salt. ± gives the standard deviation of the averaged measurements. In all, about 1,900 compounds were measured (“normalised cell viability (NPI; 0 = phenylarsine oxide control, 1 = DMSO control)”: median about 1, lowest 2% from about 0.039 on). The list comes from a sample in which the lowest values are over-represented; it also holds similar structures and randomly drawn compounds.
# System: NCI-H1944
# Assay: normalised cell viability (NPI; 0 = phenylarsine oxide control, 1 = DMSO control) (fraction of DMSO control); NCI-H1944 is a non-small cell lung cancer line; higher = more viable cells (less compound toxicity)
# Conditions: 6 days
# [1] = glucocorticoid arm: hydrocortisone 2.75 uM co-treatment, compound 1 µM
# [2] = glucocorticoid arm: hydrocortisone 2.75 uM co-treatment, compound 5 µM
# [3] = glucocorticoid arm: hydrocortisone 2.75 uM pre-treated 2 days and continued, compound 1 µM
# [4] = glucocorticoid arm: hydrocortisone 2.75 uM pre-treated 2 days and continued, compound 5 µM
# [5] = glucocorticoid arm: vehicle, compound 1 µM
# [6] = glucocorticoid arm: vehicle, compound 5 µM
# 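Further: CTB read-out in 384-well plates, triplicate wells, NPI normalised per plate against 1 µM phenylarsine oxide (0) and 0.1% DMSO (1) controls.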
SMILES,normalised cell viability [1],normalised cell viability [2],normalised cell viability [3],normalised cell viability [4],normalised cell viability [5],normalised cell viability [6]
N[C@@H](Cc1ccc(O)c(I)c1)C(=O)O [3-Iodo-L-tyrosine],0.982 ± 0.01,0.973 ± 0.035,0.991 ± 0.006,0.996 ± 0.066,0.999 ± 0.011,0.998 ± 0.01
N[C@H](CO)C(=O)O [D-Serine],1.013 ± 0.0058,1.04 ± 0.06,0.896 ± 0.27,1.02 ± 0.01,1.02,1.017 ± 0.0058
CN1CCc2cc(O)c(O)cc2C(c2ccccc2)C1 (stereo not given),1 ± 0.0087,1.02 ± 0.022,0.876 ± 0.23,1.01 ± 0.02,1.02,1.023 ± 0.0058
CCCS(=O)(=O)Nc1ccc(F)c(C(=O)c2c[nH]c3ncc(-c4ccc(Cl)cc4)cc23)c1F [Vemurafenib (PLX4032)],1.05 ± 0.011,0.997 ± 0.029,1.03,1.01 ± 0.026,1.017 ± 0.0058,1.007 ± 0.0058
COc1ncc(-c2ccc3nccc(-c4ccnnc4)c3c2)cc1NS(=O)(=O)c1ccc(F)cc1F,0.264 ± 0.0058,0.231 ± 0.027,0.365 ± 0.025,0.249 ± 0.02,0.0495 ± 0.0081,0.0214 ± 0.0013
COc1cc2nccc(Oc3ccc(NC(=O)Nc4ccc(F)cc4F)c(F)c3)c2cc1OC,1.05 ± 0.011,1.06 ± 0.01,1.037 ± 0.0058,1.04 ± 0.021,1.003 ± 0.0063,1.013 ± 0.0058
CCCS(=O)(=O)Nc1ccc(F)c(C(=O)c2c[nH]c3ncc(-c4ccc(Cl)cc4)cc23)c1F [vemurafenib],1.04 ± 0.011,1.14 ± 0.02,1.03 ± 0.01,1.08 ± 0.01,1.01 ± 0.01,1.037 ± 0.0058
"Nc1ncnc2c1ncn2[C@@H]1O[C@@H]2COP(=O)(O)O[C@H]2[C@H]1O [Adenosine 3',5'-cyclic monophosphate]",0.986 ± 0.014,0.9813 ± 0.007,0.998 ± 0.011,0.965 ± 0.019,0.991 ± 0.016,0.9797 ± 0.0074
NCc1c[nH]c(=S)n1[C@H]1CCc2c(F)cc(F)cc2C1 [Nepicastat (SYN-117) HCl],0.9937 ± 0.006,1,1.01 ± 0.022,0.98 ± 0.017,0.9937 ± 0.0085,0.9913 ± 0.0051
C=CC(=O)Nc1cc(Nc2nccc(-c3cn(C)c4ccccc34)n2)c(OC)cc1N(C)CCN(C)C,0.891 ± 0.003,0.842 ± 0.022,0.944 ± 0.015,0.916 ± 0.034,0.789 ± 0.028,0.762 ± 0.045
CC[C@@H]1SC2(CCN(C)CC2)NC1=O,1.02,1.01 ± 0.011,1.03 ± 0.029,1.02 ± 0.011,1.013 ± 0.0058,1.01 ± 0.012
CC(C)[C@H](NC(=O)OCc1ccccc1)C(=O)N[C@H](C=O)Cc1ccccc1,0.989 ± 0.011,0.987 ± 0.041,0.997 ± 0.0052,1.03 ± 0.085,1 ± 0.0087,1 ± 0.013
Cc1ccc(S(=O)(=O)N[C@@H](Cc2ccccc2)C(=O)CCl)cc1 [N-p-Tosyl-L-phenylalanine chloromethyl ketone],0.9977 ± 0.0032,1.01 ± 0.028,0.868 ± 0.25,1.02 ± 0.015,1.007 ± 0.0058,0.691 ± 0.057
O=C(N[C@@H](Cc1ccccc1)C(=O)CCl)OCc1ccccc1 [Z-L-Phe chloromethyl ketone],1.03 ± 0.01,0.028 ± 0.0044,1.02 ± 0.016,1.075 ± 0.0071,1.03 ± 0.01,0.149 ± 0.086
CC1=C(C(=O)OC2CCCCC2)C(c2ccc([N+](=O)[O-])cc2)C2=C(CC(C)(C)CC2=O)N1 (stereo not given),1.03 ± 0.025,1.02 ± 0.023,1.03 ± 0.015,1.02 ± 0.026,1.017 ± 0.0058,1.003 ± 0.0058
C/C=C1\C(=O)C[C@H]2[C@@H]3CCC4=CC(=O)CC[C@]4(C)[C@H]3CC[C@]12C [(Z)-Guggulsterone],0.9933 ± 0.0015,0.98 ± 0.031,0.994 ± 0.02,0.964 ± 0.029,0.9953 ± 0.0035,0.9887 ± 0.0091
O=C(c1ccc(Cl)cc1)N1CCN(c2ccc([N+](=O)[O-])c3ncccc23)CC1,1.01 ± 0.013,1.01 ± 0.027,0.992 ± 0.014,0.996 ± 0.014,0.997 ± 0.015,1 ± 0.021
OC1(c2ccc(Cl)cc2)CCN(Cc2c[nH]c3ccccc23)CC1,0.972 ± 0.021,0.852 ± 0.052,1.003 ± 0.0061,1.04 ± 0.086,0.9753 ± 0.0065,0.988 ± 0.01
CN(C)C(=O)C(CCN1CCC(O)(c2ccc(Cl)cc2)CC1)(c1ccccc1)c1ccccc1 [Loperamide HCl],1.02 ± 0.026,0.893 ± 0.035,1.047 ± 0.0058,0.984 ± 0.012,1.017 ± 0.0058,0.919 ± 0.0099
O=C(CCCN1CCC(O)(c2ccc(Cl)cc2)CC1)c1ccc(F)cc1 [Haloperidol],0.996 ± 0.013,0.93 ± 0.023,1.01,1.01 ± 0.025,0.9843 ± 0.0035,0.985 ± 0.002
CN(C)C(=O)C(CCN1CCC(O)(c2ccc(Cl)cc2)CC1)(c1ccccc1)c1ccccc1 [Loperamide hydrochloride],0.9953 ± 0.0042,0.405 ± 0.032,1.017 ± 0.0058,0.87 ± 0.29,1,0.0171 ± 0.0045
Nc1nc2[nH]cnc2c(=S)[nH]1 [Thioguanine],0.931 ± 0.0046,0.423 ± 0.024,0.9813 ± 0.0011,0.754 ± 0.04,0.9133 ± 0.0051,0.119 ± 0.011
Cc1[nH]c2ccccc2c1CCNCc1ccc(/C=C/C(=O)NO)cc1 [Panobinostat (LBH589)],0.00703 ± 0.0011,0.00134 ± 0.00097,0.00592 ± 0.0022,0.00214 ± 0.0018,0.00625 ± 0.001,9e-05 ± 0.00045
Cc1[nH]c2ccccc2c1C1=C(NCCc2ccc(F)cc2)C(=O)N(C)C1=O,0.964 ± 0.019,0.962 ± 0.053,0.988 ± 0.011,0.973 ± 0.021,0.977 ± 0.007,0.9803 ± 0.0047
CC(C)N(CCCNC(=O)Nc1ccc(C(C)(C)C)cc1)C[C@H]1O[C@@H](n2ccc3c(N)ncnc32)[C@H](O)[C@@H]1O,1.003 ± 0.0058,1.07 ± 0.025,0.984 ± 0.0053,1.04 ± 0.01,1.002 ± 0.0068,1.002 ± 0.0076
